Our source for the AC50 and outcome values is PubChem BioAssay (EPA / NIEHS).

SMILES strings stand for the structures. Calls of active or inactive are those of the source. The calls were made as follows: active = hit-call score of the fitted dose curve at least 0.9, where 1 is the maximum; inactive = score below 0.9.

Holding throughout (settings): mRNA level, 48 h; actives raise or lower the signal
Read-out in assay [1]: ABC Transporter (ABCC2), ABCC2 (gene 1244)
Nature of the assay: LTEA_HepaRG_ABCC2: Life Technologies and Expression Analysis (LTEA) Assay for ABC Transporter (ABCC2) using HepaRG (AID 2283464). Summed up:
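Gene expression of ABCC2 was determined by qRT-PCR in HepaRG cells exposed 48 h to chemicals (highest 100 uM, half-log dilutions). Activity was fitted in both directions relative to 0.5% DMSO vehicle.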

Read-out in assay [2]: Broad substrate specificity ATP-binding cassette transporter ABCG2 (Homo sapiens) (UniProt Q9UNQ0)
The experiment in a line: LTEA_HepaRG_ABCG2: Life Technologies and Expression Analysis (LTEA) Assay for ABC Transporter (ABCG2) using HepaRG (AID 2283465). Summed up:
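HepaRG, 48 h exposure, 8-pt half-log series from 100 uM, 0.5% DMSO vehicle, duplicates. Readout: ABCG2 transcript by qRT-PCR (Fluidigm array), housekeeping-normalized; bidirectional curve fit relative to DMSO baseline.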

Read-out in assay [3]: ATP-citrate lyase (ACLY), ACLY (gene 47)
The experiment in a line: LTEA_HepaRG_ACLY: Life Technologies and Expression Analysis (LTEA) Assay for ATP-citrate lyase (ACLY) using HepaRG (AID 2283466). Summed up: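 qRT-PCR readout of ACLY transcript after 48 h chemical treatment of HepaRG cells; expression normalized to three housekeeping genes. Eight-point half-log series, highest 100 uM, 0.5% DMSO vehicle. Gain or loss fitted against DMSO baseline.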

Read-out in assay [4]: Peroxisomal acyl-coenzyme A oxidase 1 (ACOX1) gene, ACOX1 (gene 51)
Nature of the assay: LTEA_HepaRG_ACOX1: Life Technologies and Expression Analysis (LTEA) Assay for Peroxisomal acyl-coenzyme A oxidase 1 (ACOX1) gene using HepaRG (AID 2283467). An outline of the steps:
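HepaRG, 48 h chemical exposure, 8-pt half-log series from 100 uM top, 0.5% DMSO vehicle, duplicates. Readout: ACOX1 mRNA by Fluidigm qRT-PCR, housekeeping-normalized; bidirectional fit vs DMSO baseline.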

Read-out in assay [5]: Alkaline Phosphatase, Placental (ALPP) gene, ALPP (gene 250)
Nature of the assay: LTEA_HepaRG_ALPP: Life Technologies and Expression Analysis (LTEA) Assay for Alkaline Phosphatase, Placental (ALPP) gene using HepaRG (AID 2283468). Summed up: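 Expression of ALPP was quantified by qRT-PCR against three housekeeping genes in human HepaRG cultures treated for 48 h with an eight-point concentration series up to 100 uM. Activity in either direction was fitted relative to 0.5% DMSO.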

Read-out in assay [6]: Bcl-2 (BAD) gene, BAD (gene 572)
The experiment in a line: LTEA_HepaRG_BAD: Life Technologies and Expression Analysis (LTEA) Assay for Bcl-2 (BAD) gene using HepaRG (AID 2283469). Summed up:
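HepaRG, 48 h exposure, 8-pt half-log curve from 100 uM in 0.5% DMSO, duplicates. Readout: TaqMan qRT-PCR for BAD mRNA, housekeeping-normalised (ACTB/GAPDH/POLR2A); gain or loss fitted against DMSO baseline.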

Read-out in assay [7]: adenosine kinase (ADK) gene, ADK (gene 132)
The experiment in a line: LTEA_HepaRG_ADK: Life Technologies and Expression Analysis (LTEA) Assay for adenosine kinase (ADK) gene using HepaRG (AID 2283471). An outline of the steps: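 ADK expression quantified by qRT-PCR, normalised to three housekeeping genes, after 48 h exposure of HepaRG cells to eight concentrations (top 100 uM, half-log steps, duplicate, 0.5% DMSO). Up- or down-regulation fitted relative to vehicle.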

Read-out in a further assay: BCL2L11 (gene 10018)
Nature of the assay: LTEA_HepaRG_BCL2L11: Life Technologies and Expression Analysis (LTEA) Assay for Bcl-2 (BCL2L11) gene using HepaRG (AID 2283473). An outline of the steps: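 Cells were plated, cultured 48 h, switched to serum-free induction medium, then dosed in duplicate for 48 h at eight half-log concentrations up to 100 uM. Lysates underwent RNA isolation and TaqMan qRT-PCR; gain or loss versus DMSO was fitted.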

Read-out in assay [8]: Apolipoprotein A-V (APOA5) gene, APOA5 (gene 116519)
The experiment in a line: LTEA_HepaRG_APOA5: Life Technologies and Expression Analysis (LTEA) Assay for Apolipoprotein A-V (APOA5) gene using HepaRG (AID 2283474). Summed up:
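Human liver HepaRG cells are treated 48 h with test chemicals (100 uM top, half-log dilutions, 0.5% DMSO). APOA5 mRNA induction or loss is measured by qRT-PCR relative to vehicle.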

Read-out in assay [9]: Apoptosis regulator Bcl-2 (Homo sapiens) (UniProt P10415)
The experiment in a line: LTEA_HepaRG_BCL2: Life Technologies and Expression Analysis (LTEA) Assay for Bcl-2 gene using HepaRG (AID 2283475). An outline of the steps:
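Plated human HepaRG cells are exposed to test chemicals for 48 h across eight concentrations from 100 uM downward in half-log steps (0.5% DMSO). BCL2 expression is then measured by qRT-PCR with housekeeping normalisation and fitted bidirectionally against vehicle.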

Read-out in assay [10]: Bcl-2 (BID) gene, BID (gene 637)
The experiment in a line: LTEA_HepaRG_BID: Life Technologies and Expression Analysis (LTEA) Assay for Bcl-2 (BID) gene using HepaRG (AID 2283476). Summed up:
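Cells are plated, cultured 48 h, switched to serum-free induction medium, then dosed 48 h (100 uM top, half-log steps, 0.5% DMSO). RNA is isolated and BID expression read by qRT-PCR.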

Read-out in the next assay: Caspase-3 (Homo sapiens) (UniProt P42574)
Nature of the assay: LTEA_HepaRG_CASP3: Life Technologies and Expression Analysis (LTEA) Assay for cysteine-aspartic acid protease (CASP3) using HepaRG (AID 2283477). Summed up:
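In HepaRG liver cells dosed for 48 h at up to 100 uM (eight-point, duplicate), CASP3 expression changes are scored by qRT-PCR. Activity is fitted in both directions with 0.5% DMSO as baseline.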

Read-out in assay [11]: Cytochrome P450 (CYP1A2), CYP1A2 (gene 1544)
The experiment in a line: LTEA_HepaRG_CYP1A2: Life Technologies and Expression Analysis (LTEA) Assay for Cytochrome P450 (CYP1A2) using HepaRG (AID 2283479).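 As to AC50: TaqMan qRT-PCR transcript level normalized to ACTB GAPDH and POLR2A.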 An outline of the steps:
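Assesses CYP1A2 mRNA in human HepaRG liver cells after 48 h chemical exposure at up to 100 uM. Values come from qRT-PCR with bidirectional curve fitting relative to DMSO.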

Read-out in assay [12]: cysteine-aspartic acid protease (CASP8), CASP8 (gene 841)
Nature of the assay: LTEA_HepaRG_CASP8: Life Technologies and Expression Analysis (LTEA) Assay for cysteine-aspartic acid protease (CASP8) using HepaRG (AID 2283480). An outline of the steps: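 qRT-PCR readout of CASP8 mRNA, normalized to three housekeeping genes, after 48 h chemical exposure of HepaRG cells; 8-point half-log series, top 100 uM, 0.5% DMSO vehicle. Bidirectional curve fitting against DMSO baseline.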

Read-out in assay [13]: Cytochrome P450 (CYP2B6), CYP2B6 (gene 1555)
Nature of the assay: LTEA_HepaRG_CYP2B6: Life Technologies and Expression Analysis (LTEA) Assay for Cytochrome P450 (CYP2B6) using HepaRG (AID 2283481). An outline of the steps:
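Using 48 h treatment of HepaRG cells in serum-free induction medium, concentrations spanned half-log steps from 100 uM in 0.5% DMSO vehicle. CYP2B6 mRNA induction or loss is scored by qRT-PCR against DMSO.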

Read-out in assay [14]: Cytochrome P450 2C19 (Homo sapiens) (UniProt P33261)
Nature of the assay: LTEA_HepaRG_CYP2C19: Life Technologies and Expression Analysis (LTEA) Assay for CYP2C19 using HepaRG (AID 2283482). An outline of the steps: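 Human HepaRG liver cells received test chemicals for 48 h (highest 100 uM, half-log dilutions in 0.5% DMSO). CYP2C19 mRNA induction or loss is read by multiplexed qRT-PCR and fitted in both directions versus vehicle.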

Read-out in assay [15]: Bcl-2 (BAX) gene, BAX (gene 581)
Nature of the assay: LTEA_HepaRG_BAX: Life Technologies and Expression Analysis (LTEA) Assay for Bcl-2 (BAX) gene using HepaRG (AID 2283470). An outline of the steps:
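Cells were thawed, plated for 48 h, moved to serum-free induction medium and dosed for 48 h (highest concentration 100 uM, half-log steps, 0.5% DMSO). Total RNA was then analysed for BAX expression by qRT-PCR.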

Read-out in the next assay: CYP2C8 (gene 1558)
Nature of the assay: LTEA_HepaRG_CYP2C8: Life Technologies and Expression Analysis (LTEA) Assay for CYP2C8 using HepaRG (AID 2283483). Summed up: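 HepaRG (human liver line), 48 h chemical exposure, 8-pt half-log series from 100 uM, 0.5% DMSO vehicle. Readout: CYP2C8 transcript by qRT-PCR, housekeeping-normalized. Bidirectional fit vs DMSO baseline.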

Read-out in assay [16]: Alpha-fetoprotein (AFP) gene, AFP (gene 174)
The experiment in a line: LTEA_HepaRG_AFP: Life Technologies and Expression Analysis (LTEA) Assay for Alpha-fetoprotein (AFP) gene using HepaRG (AID 2283472). Summed up: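 Chemicals were tested on differentiated HepaRG cells for 48 hours at eight concentrations up to 100 uM, with 0.5% DMSO as vehicle. AFP expression was then quantified by qRT-PCR and analyzed for gain or loss relative to DMSO.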

Cytochrome P450 2C19 (Homo sapiens), sequence (P33261 whole entry, looked up): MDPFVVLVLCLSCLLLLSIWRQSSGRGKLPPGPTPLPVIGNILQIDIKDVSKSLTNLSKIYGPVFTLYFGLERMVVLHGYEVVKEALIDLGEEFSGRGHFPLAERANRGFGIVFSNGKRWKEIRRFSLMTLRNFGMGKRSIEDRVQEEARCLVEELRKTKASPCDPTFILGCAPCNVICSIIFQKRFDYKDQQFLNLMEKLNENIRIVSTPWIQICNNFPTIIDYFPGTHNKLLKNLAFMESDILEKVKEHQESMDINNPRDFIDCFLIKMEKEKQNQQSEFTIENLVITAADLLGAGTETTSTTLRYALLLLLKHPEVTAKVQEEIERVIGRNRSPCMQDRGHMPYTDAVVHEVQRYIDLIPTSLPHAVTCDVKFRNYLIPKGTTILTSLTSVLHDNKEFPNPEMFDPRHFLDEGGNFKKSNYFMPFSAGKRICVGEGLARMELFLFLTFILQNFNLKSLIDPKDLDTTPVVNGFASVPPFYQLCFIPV
Apoptosis regulator Bcl-2 (Homo sapiens), sequence (P10415 whole entry, looked up): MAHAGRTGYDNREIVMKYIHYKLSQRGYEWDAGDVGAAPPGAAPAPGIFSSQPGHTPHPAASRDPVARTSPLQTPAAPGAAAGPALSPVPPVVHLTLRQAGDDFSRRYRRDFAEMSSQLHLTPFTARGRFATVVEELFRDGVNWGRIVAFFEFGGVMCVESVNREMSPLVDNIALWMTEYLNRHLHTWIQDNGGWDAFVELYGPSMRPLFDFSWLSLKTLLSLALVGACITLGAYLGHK
Caspase-3 (Homo sapiens), sequence (P42574 whole entry, looked up): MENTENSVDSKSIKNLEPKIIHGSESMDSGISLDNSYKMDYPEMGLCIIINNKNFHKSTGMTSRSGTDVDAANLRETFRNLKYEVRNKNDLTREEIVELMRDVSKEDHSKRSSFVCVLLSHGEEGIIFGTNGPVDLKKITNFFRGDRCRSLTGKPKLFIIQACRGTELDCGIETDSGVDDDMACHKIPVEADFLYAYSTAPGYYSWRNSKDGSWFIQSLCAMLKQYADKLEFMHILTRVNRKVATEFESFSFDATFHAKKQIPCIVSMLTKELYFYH
Broad substrate specificity ATP-binding cassette transporter ABCG2 (Homo sapiens), sequence (Q9UNQ0 whole entry, looked up): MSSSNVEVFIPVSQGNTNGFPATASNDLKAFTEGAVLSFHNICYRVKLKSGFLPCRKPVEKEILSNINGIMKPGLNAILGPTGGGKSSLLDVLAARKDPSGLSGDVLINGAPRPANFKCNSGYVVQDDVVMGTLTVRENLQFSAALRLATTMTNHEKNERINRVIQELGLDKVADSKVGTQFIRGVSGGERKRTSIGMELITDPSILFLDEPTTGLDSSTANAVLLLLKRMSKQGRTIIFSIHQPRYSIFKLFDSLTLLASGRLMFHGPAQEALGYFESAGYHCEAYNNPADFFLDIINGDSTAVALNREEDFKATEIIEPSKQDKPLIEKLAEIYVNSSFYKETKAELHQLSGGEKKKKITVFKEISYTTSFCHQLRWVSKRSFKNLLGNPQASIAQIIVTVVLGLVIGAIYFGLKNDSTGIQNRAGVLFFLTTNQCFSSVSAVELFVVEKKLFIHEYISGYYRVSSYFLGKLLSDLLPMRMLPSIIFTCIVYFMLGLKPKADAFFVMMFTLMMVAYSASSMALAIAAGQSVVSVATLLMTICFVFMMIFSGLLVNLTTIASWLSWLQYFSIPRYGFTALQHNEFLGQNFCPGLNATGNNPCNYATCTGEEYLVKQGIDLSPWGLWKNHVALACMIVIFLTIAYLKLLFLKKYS

One may read the AC50 as the midpoint of the concentration-response curve, whichever way the signal moves. `CCN(Cc1c(F)cccc1Cl)c1c([N+](=O)[O-])cc(C(F)(F)F)cc1[N+](=O)[O-]`: the AC50 was 50 µM (active) in assay [1]; 20.3 µM (active) in assay [2]; 26.7 µM (active) in assay [8]; 13.3 µM (active) in assay [11]; 12.7 µM (active) in assay [13]; 12.9 µM (active) in [14]. Moreover, the compound was called inactive (in [3]; in assay [4]; in [5]; in assay [6]; in [7]; in the assay with BCL2L11 (gene 10018)). In addition, the call (in assay [9]; in assay [10]; with Caspase-3 (Homo sapiens); in assay [12]) was inactive.

Regarding `C[C@]12C[C@H](O)[C@H]3[C@@H](CCC4=CC(=O)CC[C@@]43C)[C@@H]1CC[C@@H]2C(=O)CO`, the half-maximal activity concentration (AC50) was 67.9 µM (active) in [1], 50 µM (active) in [2] and 50 µM (active) in [13]. Also, the compound was called inactive (in [4]; in assay [5]; in [6]; in assay [15]; in assay [7]; with BCL2L11 (gene 10018)). Also, the compound was called inactive (in assay [8]; in assay [9]; in assay [10]; with Caspase-3 (Homo sapiens); in [12]).

Regarding `CCSC(=O)N(CC(C)C)CC(C)C`, the result in assay [1], in [2], in [3], in assay [4], in assay [5] and in assay [6] was inactive. Further, the call (in [7]; with BCL2L11 (gene 10018); in assay [8]; in [9]; in assay [10]; with Caspase-3 (Homo sapiens)) was inactive. The compound was called inactive (in [11]; in [12]; in assay [13]; in assay [14]; in the assay with CYP2C8 (gene 1558)).

For the compound `CC(C)(C)[C@@H](O)[C@@H](Cc1ccc(Cl)cc1)n1cncn1`, the concentration at half-maximal activity (AC50) in assay [1] was 13.1 µM (active); in [3], 50 µM (active); in assay [11], 50 µM (active); in assay [13] it was 3.37 µM (active); in assay [14] it was 7.33 µM (active). The result in [2], in [4], in assay [5], in assay [6], in assay [7] and in assay [16] was inactive. The compound was classed as inactive (with BCL2L11 (gene 10018); in [8]; in assay [9]; in assay [10]; with Caspase-3 (Homo sapiens); in assay [12]).

For the compound `CC1(C)C(C=C(Cl)Cl)C1C(=O)OCc1cccc(Oc2ccccc2)c1` (stereo not drawn), the call in [1], in [2], in [3], in [4], in assay [5] and in assay [6] was inactive. Also, the call (in [7]; with BCL2L11 (gene 10018); in assay [8]; in assay [9]; in assay [10]; in the assay with Caspase-3 (Homo sapiens)) was inactive. Besides, the outcome in assay [12] and in assay [14] was inactive. The AC50 in assay [11] is 11 µM (active); in assay [13], 12 µM (active).

With `O=C(c1ccc(O)cc1O)c1ccc(O)cc1O`, the compound was called inactive in assay [1], in assay [2], in [3], in assay [4], in assay [5] and in assay [6]. In addition, the call (in assay [7]; with BCL2L11 (gene 10018); in assay [8]; in assay [9]; in assay [10]; with Caspase-3 (Homo sapiens)) was inactive. Moreover, the compound was called inactive (in assay [11]; in assay [12]; in assay [13]; in [14]; with CYP2C8 (gene 1558)).

As for `CCCCC(CC)COC(=O)c1ccccc1C(=O)O` (stereo not drawn), the call in assay [1], in [2], in assay [4], in assay [5], in assay [6] and in assay [15] was inactive. In addition, the result (in assay [7]; in the assay with BCL2L11 (gene 10018); in assay [8]; in assay [9]; in [10]; with Caspase-3 (Homo sapiens)) was inactive. In addition, the result in assay [11], in assay [12] and in assay [14] was inactive. In addition, the half-maximal activity concentration (AC50) in [13] is 29.1 µM (active).
